Shown is part of a subset that was picked to be rich in the strongest signals.
Each substance was assayed on Fuc(a1-2)[Gal(a1-3)]Gal(b1-4)[Fuc(a1-3)]GlcNAc(b1-3)GalNAc (assay: glycan array binding signal (z-score within array); higher = stronger binding). Settings: glycan notation: IUPAC condensed, linker removed.
Procedure, shortened: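 Glycan array data came from 3228 arrays in the Consortium for Functional Glycomics database, and only arrays with an available protein sequence were kept. Glycan names were put into IUPAC-condensed notation, and columns mapping to the same glycan were averaged. The binding signal is a within-array Z-score, averaged across arrays of one protein sequence run at different concentrations or buffers and across linkers. A negative Z-score can be read as non-binding.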

Neurocan (Homo sapiens), O14594, sequence (O14594 other isoform, or with tags, fused parts or gaps): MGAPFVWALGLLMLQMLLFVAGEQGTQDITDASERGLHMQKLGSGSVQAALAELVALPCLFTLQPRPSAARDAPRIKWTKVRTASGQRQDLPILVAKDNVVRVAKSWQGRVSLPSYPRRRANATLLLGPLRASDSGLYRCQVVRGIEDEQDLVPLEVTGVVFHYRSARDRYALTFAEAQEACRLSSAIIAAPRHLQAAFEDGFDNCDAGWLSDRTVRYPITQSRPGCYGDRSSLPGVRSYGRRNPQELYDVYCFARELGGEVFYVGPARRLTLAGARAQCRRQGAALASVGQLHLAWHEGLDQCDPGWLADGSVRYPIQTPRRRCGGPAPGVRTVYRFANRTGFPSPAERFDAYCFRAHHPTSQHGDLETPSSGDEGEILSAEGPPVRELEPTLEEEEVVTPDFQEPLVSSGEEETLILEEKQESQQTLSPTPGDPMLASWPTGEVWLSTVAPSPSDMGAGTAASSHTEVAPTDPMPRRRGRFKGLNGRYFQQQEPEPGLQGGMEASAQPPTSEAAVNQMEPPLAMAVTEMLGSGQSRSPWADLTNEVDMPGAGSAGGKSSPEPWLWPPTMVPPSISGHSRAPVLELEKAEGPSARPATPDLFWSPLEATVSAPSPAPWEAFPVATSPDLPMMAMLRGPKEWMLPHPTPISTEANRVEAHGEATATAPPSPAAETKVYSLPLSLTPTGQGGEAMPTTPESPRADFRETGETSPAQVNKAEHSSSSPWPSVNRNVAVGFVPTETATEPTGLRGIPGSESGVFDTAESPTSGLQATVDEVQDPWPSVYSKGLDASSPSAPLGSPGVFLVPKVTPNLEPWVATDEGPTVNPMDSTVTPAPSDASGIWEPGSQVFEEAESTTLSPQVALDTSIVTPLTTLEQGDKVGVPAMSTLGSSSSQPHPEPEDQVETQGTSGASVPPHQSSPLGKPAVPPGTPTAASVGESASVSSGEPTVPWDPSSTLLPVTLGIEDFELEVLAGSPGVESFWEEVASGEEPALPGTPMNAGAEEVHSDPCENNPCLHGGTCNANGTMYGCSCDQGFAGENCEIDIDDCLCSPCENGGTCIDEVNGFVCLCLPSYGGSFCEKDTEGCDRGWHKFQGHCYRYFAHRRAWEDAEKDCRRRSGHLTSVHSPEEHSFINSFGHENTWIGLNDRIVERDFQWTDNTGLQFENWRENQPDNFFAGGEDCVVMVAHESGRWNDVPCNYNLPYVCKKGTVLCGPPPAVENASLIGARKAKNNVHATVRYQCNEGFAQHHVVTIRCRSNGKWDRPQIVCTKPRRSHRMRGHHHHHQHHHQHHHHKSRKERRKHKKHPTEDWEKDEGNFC
CHI3L1 (Homo sapiens), P36222, sequence (P36222 whole entry): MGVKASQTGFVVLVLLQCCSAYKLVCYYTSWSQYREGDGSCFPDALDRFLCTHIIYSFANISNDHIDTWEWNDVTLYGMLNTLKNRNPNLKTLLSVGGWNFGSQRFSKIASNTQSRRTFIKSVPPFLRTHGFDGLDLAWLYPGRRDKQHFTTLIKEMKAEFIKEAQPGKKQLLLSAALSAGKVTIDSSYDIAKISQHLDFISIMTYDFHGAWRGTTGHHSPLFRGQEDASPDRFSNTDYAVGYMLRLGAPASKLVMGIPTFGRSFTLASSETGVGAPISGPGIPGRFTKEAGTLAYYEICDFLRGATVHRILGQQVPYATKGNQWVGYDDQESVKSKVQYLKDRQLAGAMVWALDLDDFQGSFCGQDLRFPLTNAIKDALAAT
PILRb (Mus musculus), Q2YSF2, sequence (Q2YSF2 entry or part of it): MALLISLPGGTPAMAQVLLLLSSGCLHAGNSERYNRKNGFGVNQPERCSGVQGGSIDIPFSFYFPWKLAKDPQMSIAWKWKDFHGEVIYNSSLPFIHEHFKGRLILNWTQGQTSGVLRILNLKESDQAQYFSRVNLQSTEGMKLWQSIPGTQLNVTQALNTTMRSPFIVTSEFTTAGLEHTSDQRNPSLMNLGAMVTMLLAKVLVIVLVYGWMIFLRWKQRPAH
PILRa (Mus musculus), Q2YSF3, sequence (Q2YSF3 entry or part of it): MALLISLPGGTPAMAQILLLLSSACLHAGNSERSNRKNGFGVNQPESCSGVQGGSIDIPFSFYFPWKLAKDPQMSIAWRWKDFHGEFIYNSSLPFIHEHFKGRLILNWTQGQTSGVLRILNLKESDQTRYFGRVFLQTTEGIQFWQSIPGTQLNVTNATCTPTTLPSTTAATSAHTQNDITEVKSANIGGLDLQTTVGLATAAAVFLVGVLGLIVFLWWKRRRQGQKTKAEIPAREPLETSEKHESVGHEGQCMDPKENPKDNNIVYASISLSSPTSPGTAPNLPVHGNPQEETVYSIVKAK

How did the “glycan array binding signal (z-score)” value turn out when PILRb (Mus musculus), Q2YSF2 was run?
Its value is 3.94.

PILRa (Mus musculus), Q2YSF3 was tested. Which “glycan array binding signal (z-score)” value did it give?
Its value is 0.044.

Which “glycan array binding signal (z-score)” value does the source give for CHI3L1 (Homo sapiens), P36222 here?
The value was -0.1.

For Neurocan (Homo sapiens), O14594, which “glycan array binding signal (z-score)” value is on record?
Its value is 0.513.

— the supplement of paper PMC8728848
